The assay deals with Plasmodium falciparum. The assay is described as follows: GSK_TCMDC: Inhibition of Plasmodium falciparum 3D7 in whole red blood cells, using parasite LDH activity as an index of growth. Test compounds present at 2uM. Type of assay: functional.
The Inhibition is how much of the control response was suppressed. `O=C(/C=C/c1ccc(Cl)c(Cl)c1)NCCCCCN1CCC(c2c[nH]c3cc(O)ccc23)CC1` registered an Inhibition of 100%.
Then `Cl.N=C(N)c1cccc(OCCCOc2cccc(NC(=O)Nc3ccc([N+](=O)[O-])cc3)c2)c1`, with 98%; and `O=C(Nc1ccccc1N1CCOCC1)c1ncoc1-c1ccccc1C(F)(F)F`, with 89%; and `CCC(O)(C#Cc1c(C)nc(N)nc1N)CC`, with 97%.
The value for `O=C(/C=C/c1ccc(Cl)c(Cl)c1)NCCCCCN1CCCC(C(=O)Nc2cccc(Cl)c2)C1` (stereo unspecified) was 99%; that for `CN1CCN(c2ccnc3cc4c(cc23)N(Cc2ccccc2)CC4)CC1` was 94%; that for `O=C(O)C(F)(F)F.O=S(=O)(NCCN1CCCC1)c1cccc(-c2ccc(CNCc3ccsc3)cc2)c1` was 100%.
Then `CCc1ccc(NC(=O)c2ccc(CN3CCCN(Cc4cccs4)CC3)cc2)cc1.O=C(O)C(F)(F)F`, with 87%; and `O=C(NCCCCCN1CCCN(C(=O)Nc2ccc(F)c(C(F)(F)F)c2)CC1)C1CC1c1ccc(Cl)c(Cl)c1` (stereo unspecified), with 90%; and `Cc1nc(-c2cccc(C(=O)Nc3cnc4ccccc4c3)c2)no1.O=C(O)C(F)(F)F`, with 85%.
In turn, `Cc1ccc(CNC(=O)c2cnc(N3CCN(c4ccncc4)CC3)c(Cl)c2)cc1.O=C(O)C(F)(F)F` gave an Inhibition of 92%.
The value for `Cn1cncc1C(=O)Nc1cccc(-c2ccc(-c3nc4ccccc4[nH]3)s2)c1` was 100%; that for `N#Cc1nc2ccc(OCCN(Cc3ccccc3C(F)(F)F)c3ccc(C#N)c(C(F)(F)F)c3)cc2s1` was 93%.
The value for `CCNc1cc(C(=O)N[C@@H](Cc2ccccc2)[C@H](O)CNC(C)(C)CSCC(C)C)cc(N2CCCC2=O)c1` was 100%; that for `CNc1ccc(CNCc2cccc(-c3ccc(-c4nc5cccc(C)c5[nH]4)s3)c2)cc1.O=C(O)C(F)(F)F` was 100%.
`Cc1cccc2nc(-c3cccc(-c4cccc(CN5CCC(CO)CC5)c4)c3)[nH]c12.O=C(O)C(F)(F)F` gave an Inhibition of 100%.
The value for `CCC[C@@H]([C@@H](CC1CCCCC1)C(=O)N[C@@H](CCCCNS(C)(=O)=O)C(=O)Nc1nccs1)N(O)C=O` was 100%.
Then `Clc1ccc(-c2nc3cc(-c4ccc5nc(-c6ccc(Cl)cc6)[nH]c5c4)ccc3[nH]2)cc1`, with 100%.
Then `O=C(NC1CCCc2ccccc21)C1CCCN(C(=O)c2ccc(O)c(-c3ccc(Cl)c(Cl)c3)c2)C1` (stereo unspecified), with 88%; and `O=C(Nc1cccc(-c2nn3ccccc3c2-c2ccnc(Nc3ccc(-c4cc[nH]n4)cc3)n2)c1)c1c(F)cccc1F`, with 98%; and `CS(=O)(=O)CCNCc1cc(-c2cc3ncnc(Nc4ccc(OCc5cccc(F)c5)c(Cl)c4)c3s2)cs1`, with 99%.
For `OC(CNCc1ccccc1OCc1ccccc1)c1cccc(Cl)c1` (stereo unspecified), the Inhibition came out at 100%.
Consider `COc1ccc(-c2cnc3ccc(NCc4ccc(S(N)(=O)=O)cc4)nn23)cc1`, for which the Inhibition is on record as 96%.
Compound `CN(C)c1ccc(CN2CCC(CNC(=O)c3cc(-c4cccc(C(F)(F)F)c4)cs3)C2)cc1.O=C(O)C(F)(F)F` (stereo unspecified) showed an Inhibition of 96%.
`CN1CCCN(Cc2ccc(-c3ccc(NC(=O)c4cccc(Cl)c4)cc3)cc2)CC1.O=C(O)C(F)(F)F` returned an Inhibition of 95%.
Regarding `Cc1noc(C)c1-c1cccc(CNCc2ccc(-c3cccc(-c4nc5cc(C(F)(F)F)ccc5[nH]4)c3)cc2)c1.O=C(O)C(F)(F)F`, the Inhibition is recorded as 100%.
The value for `COc1cc(C=NNc2cc(C)nc3c(OC)cccc23)cc(OC)c1OC` was 94%.
Then `COc1ccc(CCNCCCCCCNCCc2ccccc2Cl)cc1OC.Cl`, with 96%; and `N#Cc1ccc(N/C(=N\c2cccc(Cl)c2Cl)NC2Cc3ccccc3C2)c(O)c1`, with 94%.
The value for `COc1cc(NC(=O)N2CCOC(CCN3CCC(c4ccccc4)CC3)(c3ccc(Cl)c(Cl)c3)C2)cc(OC)c1` (stereo unspecified) was 93%; that for `CCC(C)c1ccc(NC(=O)Nc2ccnc3ccccc23)cc1.Cl` (stereo unspecified) was 98%; that for `N=C(N)c1ccc(NCc2cccc(C(=O)O)c2)cc1.O=C(O)C(F)(F)F` was 84%.
`Fc1ccc2[nH]c(-c3cccc(-c4cccc(CNCC5CCCO5)c4)c3)nc2c1.O=C(O)C(F)(F)F` (stereo unspecified) yielded an Inhibition of 99%.
`CN(C)c1cc(C(=O)N[C@@H](Cc2ccccc2)[C@H](O)CNC2CCCCC2)cc2[nH]ccc12.O=CO` displayed an Inhibition of 98%.
The value for `O=C(/C=C/c1ccc(Cl)cc1)NCCCCCN1CCC(C(=O)Nc2ccc(Cl)c(Cl)c2)CC1` was 100%; that for `CCc1c(C)c2ccc3c(c2oc1=O)CN(CCc1ccc(F)cc1)CO3` was 94%.
